Data on 40 compounds can be found in PubChem BioAssay (Tox21).

The structures appear in SMILES notation. “And” between values parts separate entries of the source, which are not always exact repeats. Equal values may be shown once. Results filed as inconclusive are left out. Entries that show only a call come without a potency. The source made the active and inactive calls. Calls come from the whole dose curve; as a rule, active = well fitted activation curve with a large enough effect in the repeat runs; inconclusive = weak or mixed curves; inactive = no such curve, though single readings can be large or run the other way.
Potency is the fitted concentration of half-maximal effect.

Chain of Nuclear receptor subfamily 1 group I member 3 (Homo sapiens) (Q14994 whole entry, looked up): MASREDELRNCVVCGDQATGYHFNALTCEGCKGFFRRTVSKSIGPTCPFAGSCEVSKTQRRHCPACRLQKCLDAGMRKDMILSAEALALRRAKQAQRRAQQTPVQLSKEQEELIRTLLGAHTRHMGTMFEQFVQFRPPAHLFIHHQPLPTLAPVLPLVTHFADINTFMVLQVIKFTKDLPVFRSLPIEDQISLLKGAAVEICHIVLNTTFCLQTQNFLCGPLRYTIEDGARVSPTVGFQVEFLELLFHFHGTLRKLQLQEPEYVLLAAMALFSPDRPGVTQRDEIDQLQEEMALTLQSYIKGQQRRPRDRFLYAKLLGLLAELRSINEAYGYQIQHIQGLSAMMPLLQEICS

The experiment addresses Nuclear receptor subfamily 1 group I member 3 (Homo sapiens) (UniProt Q14994). Nature of the experiment: qHTS assay to identify small molecule agonists of the constitutive androstane receptor (CAR) signaling pathway (AID 1224839).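 For activation: HepG2 cells stably carrying human CAR and a CYP2B6 luciferase reporter.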 Note: nearly all actives have a fitted effect of over 15% in size. The conditions noted are these: HepG2 hCAR CYP2B6-luciferase, agonist mode, 24 h; series mostly up to 92.4 µM. An excerpt: National Center for Advancing Translational Sciences [NCATS] NIH Chemical Genomics Center [NCGC] U.S. Environmental Protection Agency [EPA] National Institutes of Environmental Health Sciences [NIEHS] National Toxicology Program [NTP] Assay overview: The constitutive androstane receptor (CAR) is a nuclear receptor which regulates multiple drug metabolizing enzymes (DMEs) and transporters. Activating CAR will generally increase the transcription and subsequent translation of CYP2B6 and CYP3A4. These two DMEs represent about 50% of the drug metabolizing potential in the body. […] Recently, there have also been studies performed indicating CARs role in energy metabolism and cancer therapy. Therefore, inducing CARs activity could have a potential effect on diabetes and cancer. Identifying environmental toxins and compounds which modulate CAR, through the use of the Tox21 10K compound collection, will be an important step in determining the toxicity and potential therapeutic effects these factors will have on the human body.
Assay Protocol Summary: A double-stable (hCAR and CYP2B6-2.2kb) transfected cell line, derived from human hepatoma (HepG2) cells, was utilized for the duration of the quantitative high-throughput screens. The HepG2-CYP2B6-hCAR cells suspended in DMEM culture medium supplemented with 10% FBS, 5 ug/mL blasticidin, 0.5 mg/mL geneticin, 100 U/mL penicillin and 100 ug/mL streptomycin were dispensed at 2500 cells/4 uL/well in 1536-well white solid bottom plates using a Multidrop Combi. After the assay plates were incubated at 37 C/5% CO2 for 4 hrs, 23 nL of compounds at 15 concentrations (from 5-48 columns) or positive control (from 1 to 4 columns) were transferred to the assay plates using a Pintool station. One uL of PK11195, was added using a Flying Reagent Dispenser to generate a final concentration of 0.75 uM PK11195 inside each well. After a 24 hr incubation period at 37 C/5% CO2, four uL of ONE-Glo reagent was added into the assay plates using a Flying Reagent Dispenser. After a 30 min incubation period at room temperature, the luminescence intensity in the assay plates was measured using a ViewLux plate reader.
(In general: Quantitative high-throughput screening tests each substance at several concentrations.)
For the compound `CC(=O)CC(C)(C)C1CCCCC1`, the Potency result was “inactive”.

In the case of `N=C(N)c1ccc2cc(OC(=O)c3ccc(N=C(N)N)cc3)ccc2c1`, the Potency result was “inactive”.

Take `C=CCOCC(CC)(CO)COCC=C`: the Potency entry is “inactive”.

`CC(C)CNCC(C)C`: the Potency result was “inactive”.

On to `CCCCCCCCCCCC`, for which the Potency entry is “inactive”.

On to `C[C@H]1C[C@@H](O)CC(C)(C)C1`, for which the Potency entry is “inactive”.

With `Nc1cc(=O)[nH]c(N)n1`, the Potency result was “inactive”.

`CCCCOCCOCCOCc1cc2c(cc1CCC)OCO2`: the Potency is 7.79 µM (active) and 11.9 µM (active).

Take `Cc1c(O)cccc1O`: the Potency result was “inactive”.

On to `N=c1nc(N2CCCCC2)cc(N)n1O`, for which the Potency result is “inactive”.

In the case of `CC1(C)C(O)C(C)(C)C1O` (stereo not given), the Potency result is “inactive”.

Consider `CCSC(=O)N(CC(C)C)CC(C)C`, for which the Potency result is “inactive”.

In the case of `Cc1sccc1Br`, the Potency result is “inactive”.

Consider `COc1c(N2C[C@@H]3CCCN[C@@H]3C2)c(F)cc2c(=O)c(C(=O)O)cn(C3CC3)c12`, for which the Potency result is “inactive”.

As to `Cc1[nH]c(=O)c(C#N)cc1-c1ccc2nccn2c1`, the Potency entry was “inactive”.

Regarding `C[N+](C)(C)CCCCCC[N+](C)(C)C`, the Potency entry is “inactive”.

`CCOC(=O)C(=O)OCC`: the Potency entry is “inactive”.

For the compound `Nc1c2c(nc3ccccc13)CCCC2O` (stereo not given), the Potency result is “inactive”.

Take `CN(C)CCCNCCCN(C)C`: the Potency entry is “inactive”.

On to `NS(=O)(=O)c1cc(C(=O)NN2C[C@H]3[C@H]4CCC(C4)[C@H]3C2)ccc1Cl`, for which the Potency result is “inactive”.

Turning to `CO[C@]12C[C@@H](COC(=O)c3cncc(Br)c3)CN(C)[C@@H]1Cc1cn(C)c3cccc2c13`, the Potency result was “inactive”.

`CC(=O)CC(C)C`: the Potency entry is “inactive”.

With `Cc1ccc(C#N)cc1`, the Potency entry is “inactive”.

For the compound `CCCc1cc(C(N)=S)ccn1`, the Potency entry was “inactive”.

As to `CC(C)(O)C(=O)c1ccccc1`, the Potency entry was “inactive”.

For `COc1ccc2c(c1)c(CC(=O)OCC(=O)O)c(C)n2C(=O)c1ccc(Cl)cc1`, the Potency result was “inactive”.

For `CC1(C)CO[C@@H](CC(=O)O)CN1`, the Potency entry is “inactive”.

As to `NS(=O)(=O)c1ccc(C(=O)O)cc1`, the Potency result was “inactive”.

Regarding `CCCCCCCCS(=O)(=O)Cl`, the Potency result was “inactive”.

Take `COC(=O)CCSCCC(=O)OC`: the Potency result was “inactive”.

`N=C(N)c1ccccc1`: the Potency entry is “inactive”.

Take `O=C(O)c1ccccc1OP(=O)(O)O`: the Potency entry is “inactive”.

On to `CCOc1ccc(C(=O)OCCN(CC)CC)cc1`, for which the Potency result is “inactive”.

With `CCCCOCCOCCOCCCC`, the Potency result is “inactive”.

Consider `O=C(c1ccccc1)C1CCCCC1`, for which the Potency entry was “inactive”.

With `CN1C(=O)N(C)C(O)C1O` (stereo not given), the Potency result is “inactive”.

As for `OC[C@]1(O)OC[C@@H](O)[C@H](O)[C@@H]1O`, the Potency entry was “inactive”.

Turning to `NC(=O)Nc1ccccc1`, the Potency result is “inactive”.

Regarding `Cn1c(N)c(N=O)c(=O)n(C)c1=O`, the Potency result was “inactive”.

As to `CCOC(=O)c1c(C)n(C)c2ccc(O)cc12`, the Potency result was “inactive”.
